Several values for one entry are separate records, joined by “and”; a condition that tells them apart may be missing. Equal values may be shown once. Results filed as inconclusive are left out. A number with no mark means an inactive call. Activity calls are given as the source filed them. Calls come from the whole dose curve; as a rule, active = well fitted cell-killing curve with a large enough effect in the repeat runs; inconclusive = weak or mixed curves; inactive = flat fitted curve, though single readings scatter.
Experiment: qHTS assay to identify small molecule antagonists of the TGF-beta/Smad signaling pathway - cell viability counter screen (AID 1346824); note: nearly all actives have a fitted effect of over 50% in size
Conditions: SBE-bla HEK293T viability, CellTiter-Glo luminescence; series mostly up to 76.8 µM; viability change, negative = cytotoxic: at the top concentration
Description: U.S. Tox21 Program National Center for Advancing Translational Sciences [NCATS] NIH Chemical Genomics Center [NCGC] U.S. Environmental Protection Agency [EPA] National Institutes of Environmental Health Sciences [NIEHS] National Toxicology Program [NTP] U.S. Food and Drug Administration [FDA] Tox21 Assay Overview: Transforming growth factor beta (TGF-beta) superfamily consists of a large number of structurally related dimeric proteins that act as hormones or local mediators in regulating a wide range of biological functions. This superfamily includes TGF-betas themselves, the bone morphogenetic proteins (BMPs) and the activins. These ligands induce oligomerization of serine/threonine receptor kinases and phosphorylate the cytoplasmic signaling molecules of Smad protein family. CellSensor SBE-bla HEK 293T cell line (Life Technologies, Carlsbad, CA), responsive to TGF-beta was used to screen Tox21 10K compound library for identification of agonists/antagonists of the Smad signaling pathway. This cell line contains a beta-lactamase reporter gene under control of the Smad binding element (SBE) stably integrated into HEK 293T cells. Also cytotoxicity of the compounds was tested in parallel by measuring the cell viability using CellTiter-Glo assay system in the same wells.
Tox21 Assay Protocol Summary: SBE-bla HEK 293T cells were dispensed at 4,000/well in 5 uL of assay medium into black wall/clear-bottom 1536-well plates using a Multidrop Combi (ThermoFisher Scientific, Waltham, MA) dispenser. After the assay plates were incubated at 37 C and 5% CO2 for an overnight, 23 nL of compounds dissolved in DMSO, positive controls or DMSO only was transferred to the assay plate by a Pintool station (Kalypsys, San Diego, CA). Compound transfer was followed by the addition of 1 uL of 0.25 ng/mL TGF-beta1 or assay buffer using two separate tips of Flying Reagent Dispenser (FRD, Aurora Discovery, San Diego, CA). The assay plates were incubated at 37 C and 5% CO2 for 5 hr. One uL of LiveBLAzer B/G FRET substrate (Life Technologies) was added using a Flying Reagent Dispenser (FRD, Aurora Discovery, San Diego, CA) and the plates were incubated at room temperature for 2 hr. Fluorescence intensity (405 nm excitation, 460 nm and 530 nm emissions) was measured using an Envision plate reader (PerkinElmer, Shelton, CT). For cytotoxicity read, 4 uL of CellTiter-Glo reagent (Promega Corporation, Madison, WI) was added to each well of the assay plates using FRD. After 30 min incubation at room temperature, the luminescence intensity was measured using ViewLux plate reader (PerkinElmer).
% is set by controls: 0 for no effect and ±100 for the full control effect; potency is the fitted concentration of half-maximal effect.

Point of comparison: CCCNCCC, “viability change, negative = cytotoxic” value -18.6%. Against it:
- Nc1nc(-c2ccccc2)cs1 — higher, -0.741%
- CC(=O)CC(=O)Nc1ccc(S(=O)(=O)O)cc1 — higher, 0.442%
- O=[N+]([O-])c1cccc(C(F)(F)F)c1 — higher, -10.6%
- CC(C)(C)C1CCC(=O)CC1 — higher, -0.96%
- c1ccc(SSc2ccccc2)cc1 — higher, 4.67%
- O=C(c1ccc(O)c(O)c1)c1ccc(O)cc1O — higher, -4.11%
- Oc1cc(Cl)cc(Cl)c1Cl — lower, -19.9%
- CCC(C)(CCC(C)C)C(=O)[O][Sn]([CH3])([CH3])[O]C(=O)C(C)(CC)CCC(C)C (stereo not given) — higher, -17.3%
- OC/C=C/CO — higher, 9.8%
- CCCCOC(=O)CC — higher, -2.67%
- CCC(=O)C(=O)CC — higher, 18.1%
- ClCCl — higher, 3.86%
- CC1=Nc2ccccc2C1(C)C — higher, -0.731%
- Nc1cc(Cl)c(O)c(Cl)c1 — higher, 0.476%
- C=C(C)c1cccc(C(=C)C)c1 — higher, -9.62%
- Cc1c(C)c([N+](=O)[O-])c(C(C)(C)C)c([N+](=O)[O-])c1C — higher, -12.4%
- Cc1ccc(N/N=c2\c(=O)cc/c(=N\Nc3ccc(S(=O)(=O)O)cc3)c2=O)c(C)c1 — higher, 6.56%
- CN(C)Cc1cc(C(C)(C)C)c(O)c(C(C)(C)C)c1 — higher, -12.3%
- FC(F)(F)c1cccc(Cl)c1 — higher, 0.486%
- O=[N+]([O-])c1ccc(F)c(Cl)c1 — higher, -4.09%
- CC(C)OC(=O)C(O)(CC(=O)O)CC(=O)O — higher, 0.606%
- Cc1ccc(C(=O)O)cc1 — higher, -3.08%
- CCCC1CCC(=O)CC1 — higher, 2.54%
- O=[N+]([O-])c1ccc(O)cc1C(F)(F)F — lower, -19.8%
- O=C(O)CCN(C1(C(=O)NO)CCCC1)S(=O)(=O)c1ccc(Oc2ccc(F)cc2)cc1 — higher, 4.67%

Point of comparison: O=C(O)Cc1ccc2c(c1)C(=O)c1ccccc1CO2, “viability change, negative = cytotoxic” value 16.1% [at 35.3 µM]. Against it:
- COc1ccc2c(c1)c(CC(=O)OC/C=C(\C)CC/C=C(\C)CCC=C(C)C)c(C)n2C(=O)c1ccc(Cl)cc1 — lower, -9.49% [at 35.3 µM]
- S=C([S-])NCCNC(=S)[S-].S=C([S-])NCCNC(=S)[S-].[Mn+2].[Zn+2] — lower, 0.144% [at 35.3 µM]
- COC1=C(OC)C(=O)C(CCCCCCCCCCO)=C(C)C1=O — lower, 0.0839% [at 35.3 µM]
- CCOc1ccc2ccccc2c1C(=O)N[C@@H]1C(=O)N2[C@@H]1SC(C)(C)[C@@H]2C(=O)O — lower, 0.529% [at 35.3 µM]
- O=c1[nH]c(=O)n([C@H]2C[C@H](O)[C@@H](CO)O2)cc1F — lower, -0.462% [at 35.3 µM]
- CC[N+](CC)(CC)CCOC(=O)C(C1CCCC1)C1CCCC1 — lower, -3.35% [at 35.3 µM]
- CCCCCCCC/C=C\CCCCCCCCN — lower, -2.99% [at 35.3 µM]
- Nc1ccc(C(=O)O)c(O)c1 — higher, 17.7% [at 35.3 µM]
- CCC(CC)(CC(=O)Nc1cccc(/C=C/c2nc(C3CCC3)cs2)c1)C(=O)O — lower, 5.25% [at 35.3 µM]

In the case of CN(C)c1ccc(C(=C2C=CC(=[N+](C)C)C=C2)c2ccc(N(C)C)cc2)cc1, the Potency is reported as 19.4 µM (active) and 43.6 µM (active) and 19 µM (active).
With CCN(CCN)c1cccc(C)c1 the Potency was “inactive”.

In the case of C=Cc1ccccc1C=C, the “viability change, negative = cytotoxic” value is reported as -5.32% [at 200 µM].

Compound C[C@@H](O)[C@H](N)C(=O)O has a viability change, negative = cytotoxic of 4.73% [at 15.8 µM].
